Source: PubChem
The list is not random: actives were taken first. Their share in the collection is about 10%.
INS promoter inh – inhibitors of insulin promoter-driven GFP, primary screen, imaging, TRM-6 cells (human fetal islet line), eGFP reporter, cell count; reporter expression induced with tamoxifen; inhibition, % at 2 µM; 130,000 compounds, 0.9% hits;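 active = inhibition above the mean plus 3 SD, with well images judged a real hit on visual review, cut at about 60% in these data, passing the limit was not always enough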
bCat KO growth – primary screen for growth suppressors in beta-catenin knockout HCT116 cells (colon tumor, human). 140,000 compounds, 1.5% hits. HCT116 beta-catenin knockout viability, CellTiter-Glo, 60 h; stronger effect = lower value. viability, % at 10 µM;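 active = viability at or under a set limit, the compound median less 4 SD, cut at about 6% in these data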;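 note: 0% = Hyamine 1622 control at 20 µM and 100% = untreated cell control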
ROMK mod – ROMK potassium channel modulators, primary screen, cell-based, thallium flux, MLSMR library. ATP-sensitive inward rectifier potassium channel 1 (Homo sapiens), P48048. Tet-inducible ROMK, thallium flux fluorescence; actives lie on both sides. B-score at 10 µM. 130,000 compounds, 2% hits;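 active = signal ratio slope over the read window, or its plate-corrected B-score, at least 3 SD from the plate mean, either direction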;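 note: B-score of the F/F0 ratio slope over 7 to 12 s after thallium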
L major viab – Leishmania major promastigote growth inhibition, primary screen; Leishmania major promastigotes, resazurin fluorescence viability; inhibition, % at 10 µM; 200,000 compounds, 9% hits; in the data active = inhibition above about 50%;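 note: promastigotes grown with compound for 44 hours at 28 °C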
p97 ATPase inh – inhibitors of human p97 ATPase, primary screen, biochemical. recombinant p97 ATPase, Kinase-Glo ATP luminescence, 3 h. inhibition, % at 8 µM. 220,000 compounds, 0.42% hits. AID 1481, 2009; in the data active = inhibition above about 15%;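 note: 0% = DMSO vehicle and 100% = wells lacking enzyme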
HCT116 PTEN-null – growth suppression of PTEN-null HCT116, primary screen, cell-based, CellTiter-Glo | HCT116 PTEN-null viability, 60 h; stronger effect = lower value | viability, % at 10 µM | 140,000 compounds, 1.2% hits;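 active = viability at or below a set limit, 4 SD under the median of all tested compounds, cut at about 3.7% in these data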;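 note: PTEN knockout HCT116 line with beta catenin targeted HCT116 as companion control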
Numbers without * were called inactive.

Cc1ccc(C2=NCN(c3ccc(C(=O)O)cc3)C(=S)N2)cc1 was read as INS promoter inh -25, ROMK mod 0.92, L major viab -5 and p97 ATPase inh 0.
CC(=O)c1ccc(OCCCC(=O)Nc2ccc(C)c(S(=O)(=O)N(C)C)c2)cc1 was read as INS promoter inh 8, bCat KO growth 90, ROMK mod 0.14, L major viab 61*, p97 ATPase inh 1 and HCT116 PTEN-null 101.
For COC(=O)C(NC(=O)c1ccc(F)cc1)(Nc1ncc(S(=O)(=O)c2ccc([N+](=O)[O-])cc2)s1)C(F)(F)F (stereo unspecified) the results were INS promoter inh -61, bCat KO growth 73, L major viab 58*, p97 ATPase inh 2 and HCT116 PTEN-null 54.
`O=C(CCNC(=O)Cn1ccc2ccccc2c1=O)NCCc1ccc(Cl)cc1` gave INS promoter inh -64, bCat KO growth 92, L major viab 55*, p97 ATPase inh 4 and HCT116 PTEN-null 91.
COC(=O)COc1ccc(S(=O)(=O)N2CCc3ccccc3C2)cc1C was read as INS promoter inh 25, bCat KO growth 102, ROMK mod -1.7, L major viab -9, p97 ATPase inh -1 and HCT116 PTEN-null 98.
Screening COc1cccc2c1OCC([C@@H]1C[C@H]3CN(Cc4cccc(Cl)c4)C(=O)[C@]34CCCN14)=C2 returned ROMK mod -1.7, L major viab 59* and p97 ATPase inh -8.
Screening COc1ccc(N(C)S(=O)(=O)c2cccc(C(=O)Nc3nc4ccccc4[nH]3)c2)cc1 returned INS promoter inh 71*, ROMK mod -0.2, L major viab 47 and p97 ATPase inh 4.
`COc1ccc(-c2oc(NC(=O)CCl)c(C#N)c2-c2ccc(OC)cc2)cc1` gave INS promoter inh -3, bCat KO growth 5.8*, ROMK mod 0.49, L major viab 100*, p97 ATPase inh 1 and HCT116 PTEN-null 6.
CCN1CCCC1CNCc1cccc(OC)c1OCc1ccccc1 (stereo unspecified) was read as bCat KO growth 88, ROMK mod -0.13, L major viab 85*, p97 ATPase inh 0 and HCT116 PTEN-null 99.
For Cc1nn(-c2ccccc2)c(C)c1/C=N/NC(=O)c1cc(C(C)(C)C)[nH]n1 the results were INS promoter inh 54, bCat KO growth 96, L major viab 8, p97 ATPase inh 3 and HCT116 PTEN-null 104.
For CCC(=O)Nc1cccc(C(=O)/C=C/c2ccccc2)c1 the results were bCat KO growth 1.6*, L major viab 100*, p97 ATPase inh 3 and HCT116 PTEN-null 1.4*.
`CCOC(=O)c1sc2nc(C)n(N)c(=O)c2c1C` gave INS promoter inh 40, ROMK mod 1.5, L major viab 14 and p97 ATPase inh 1.
Screening CCOC(=O)C1(C)C=C(Nc2ccccc2)C(=O)N1c1ccccc1 (stereo unspecified) returned INS promoter inh 71*, ROMK mod -0.36, L major viab 27 and p97 ATPase inh 0.
Screening Cc1ccc(CNC(=O)CNC(=O)c2c(C)nn(C)c2Cl)cc1 returned ROMK mod -1.7, L major viab -7 and p97 ATPase inh 1.
`COc1ccc(NC(=O)c2ccccc2)cc1NS(=O)(=O)c1ccc(F)cc1` gave INS promoter inh 54, bCat KO growth 95, ROMK mod -0.34, L major viab 4, p97 ATPase inh 5 and HCT116 PTEN-null 101.
For CCn1c(C)[n+](CCOCC[n+]2c(C)n(CC)c3cc(Cl)c(Cl)cc32)c2cc(Cl)c(Cl)cc21 the results were INS promoter inh -7, bCat KO growth 103, ROMK mod 0.75, L major viab -3, p97 ATPase inh -2 and HCT116 PTEN-null 107.
`O=C(CC12CC3CC(CC(C3)C1)C2)N/N=C\c1ccc[nH]1` gave INS promoter inh -41, ROMK mod 0.29, L major viab 16 and p97 ATPase inh 3.
`CN(C)CCCN1c2ccccc2CCc2ccccc21` gave INS promoter inh 38, bCat KO growth 75, L major viab 28, p97 ATPase inh -2 and HCT116 PTEN-null 78.
Cc1ccc(CN=c2c([N+](=O)[O-])nn(-c3ccc4c(c3)OCCO4)n2O)cc1 was read as INS promoter inh -21, bCat KO growth 102, ROMK mod -0.0035, L major viab 98*, p97 ATPase inh 3 and HCT116 PTEN-null 96.
`O=C1C(Cl)=C(N2CCN(c3ccccc3[N+](=O)[O-])CC2)C(=O)c2ccccc21` gave INS promoter inh 50, bCat KO growth 0.9*, ROMK mod -1.5, L major viab 100*, p97 ATPase inh 8 and HCT116 PTEN-null 1.2*.
COc1ccc2[nH]c(CN3CCC(CO)(CCOc4ccccc4)CC3)c(C)c2c1 was read as ROMK mod -0.37, L major viab 88* and p97 ATPase inh 3.
For COc1ccc(Cl)cc1NC(=O)Cn1c(NCCO)nc2ccccc21 the results were ROMK mod 1.4, L major viab 0 and p97 ATPase inh 6.
`Cc1nc(C(F)(F)F)c(C(=O)N/N=C(\N)c2ccccn2)s1` gave INS promoter inh -27, ROMK mod 0.35, L major viab 96* and p97 ATPase inh 4.
For CC(=O)OCCCNc1cc(SCc2ccco2)c2nonc2c1[N+](=O)[O-] the results were INS promoter inh 37, bCat KO growth 2.3*, L major viab 51*, p97 ATPase inh 3 and HCT116 PTEN-null 3.5*.
Screening c1ccc(N/N=C(\Cc2nc3ccccc3[nH]2)c2ccccc2)cc1 returned bCat KO growth 58, L major viab 9, p97 ATPase inh 1 and HCT116 PTEN-null 57.
Screening O=C(O)c1cccc(N2CCCC2=O)c1 returned INS promoter inh -56, bCat KO growth 88, ROMK mod -0.9, L major viab -1, p97 ATPase inh -5 and HCT116 PTEN-null 93.
For CN(C)CCNC(=O)c1cccc(NS(=O)(=O)c2ccc(Cl)c(Cl)c2)c1 the results were INS promoter inh -60, ROMK mod 0.14, L major viab -5 and p97 ATPase inh 5.
Cc1nn(-c2cccc(Cl)c2)c(Cl)c1/C=N/NC(=O)c1cccnc1 was read as INS promoter inh 4, bCat KO growth 92, L major viab 71*, p97 ATPase inh 5 and HCT116 PTEN-null 82.
`CN(CC(=O)Nc1cccc2ccccc12)C(=O)c1cccc(S(=O)(=O)N(C)C)c1` gave p97 ATPase inh 2.
